This excerpt belongs to a sample that is enriched for hits.
Pf apPOL block = Pf-apPOL inhibitors, biochemical, fluorescence; inhibition, % at 10 µM; Plasmodium falciparum apicoplast DNA polymerase (apPOL); Recombinant Pf-apPOL, molecular beacon fluorescence, 1.5 h; 210,000 compounds, 0.25% hits
mHTT CaM bind = mutant huntingtin-calmodulin interaction inhibitors – biochemical, AlphaScreen, primary screen; AID 1671202, 2021; inhibition, % at 15 µM; 190,000 compounds, 3.6% hits; P42858; AlphaScreen His-mHTT/GST-CaM binding, luminescence;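 also: 0% = both proteins with DMSO and 100% = one protein alone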
An asterisk follows results filed as active; . = not tested or not shown; ! = not active in a repeat. Rule as the data show it: active = inhibition above about 50%; inactive = the rest.

SMILES | Pf apPOL block | mHTT CaM bind
Cc1ccc(NC(=O)N2CCOc3ccccc32)cc1F | -7 | -8
O=C(Nc1ccccn1)c1cc(Br)ccc1Cl | 3 | 3
NS(=O)(=O)c1ccc(C23CC4CC(CC(C4)C2)C3)cc1 | -5 | 7
CCCc1cc(=O)n(-c2ccc([N+](=O)[O-])cc2)[nH]1 | -1 | 52*
Cc1ccccc1OCC(=O)Nc1ccc(-c2nc3ncccc3o2)cc1 | -7 | 2
O=C(Nc1ccc2c(c1)OCO2)c1nn2c(c1Cl)NC(c1ccccc1)CC2C(F)(F)F (centres undefined) | -1 | 29
COc1nccnc1NS(=O)(=O)c1ccc(NC(=O)c2ccccc2Cl)cc1 | -8 | 18
COc1ccccc1-c1noc(C2CCCN2C(=O)Nc2ccc(Cl)cc2)n1 (centres undefined) | -4 | 3
Cc1cc(-c2ccccc2)nc2c1C(=NO)CC(C)(C)C2 | -2 | .
NNc1nc(-c2ccccc2)c2cc(Br)ccc2n1 | -10 | 76*
CCOc1cc(C2c3sc(=O)[nH]c3SC3C4CCC(C4)C23)ccc1O (centres undefined) | -6 | 100*
COc1ccc2nc(NC(=O)C3CC(=O)N(c4cccc(NC(C)=O)c4)C3)sc2c1 (centres undefined) | -2 | 21
O=C1[C@H](Cc2ccccc2)NC/C=C\C[C@H](c2ccco2)N1Cc1ccccc1 | 1 | 51*
CC(C)(C)c1ccc(C(=O)ON=C(N)Cc2ccc([N+](=O)[O-])cc2)cc1 | 2 | .
Cc1cc(C)cc(NC(=O)N2CCC3(CC2)Nc2cc(F)ccc2-n2cccc23)c1 | 2 | 71*
c1ccc(C2=NN3C(C2)c2ccccc2OC3c2ccc3c(c2)OCO3)cc1 (centres undefined) | -1 | 5
CCC1=NN(C(=O)c2ccc(Cl)cc2)C(O)(C(F)(F)F)C1 (centres undefined) | 94* | 8
CC(=O)c1cc(C#N)c(SCC(=O)c2ccc(O)c(O)c2)nc1C | 10 | 88*
O=C(CCNc1ccc(Br)cc1)c1ccc([N+](=O)[O-])cc1 | -4 | 30
COc1ccc(NC(C)=O)cc1NC(=O)c1sc2nc(-c3ccccc3)cn2c1C | -3 | 52*
CCCNC(=O)c1ccc2ncc3c(=O)n(-c4ccc(Cl)cc4)[nH]c3c2c1 | -2 | 58*
CC(=O)NC1=NC(=O)/C(=C/c2ccc(F)cc2)S1 | -4 | -6
C[C@@]12CCC=C[C@H]1[C@H](c1ccc3ccccc3c1)N(Cc1ccccc1)C2=O | -2 | 82*
COc1ccc(C2CC(=O)C3=C(C2)Nc2ccccc2NC3c2ccc(C(F)(F)F)cc2)cc1 (centres undefined) | 2 | 53*
O=c1/c(=C/c2ccccc2)sc2n1CN(c1cccc(Br)c1)CN=2 | -4 | -13
SMILES | Pf apPOL block | mHTT CaM bind
COc1ccc(C(=O)C=Cc2ccc(OC)cc2OC)cc1 | -11 | -24
O=C(NCc1cccs1)c1cnn2c1NC(c1cccs1)CC2C(F)(F)F (centres undefined) | -2 | 4
Cn1c(=O)n(C)c2c(=O)[nH]ccc21 | . | -7
CCn1cnnc1C1CCN(CCOc2ccc(F)cc2)CC1 | 1 | -6
COc1ccc(-n2nc(C(=O)NCC(=O)O)c3ccccc3c2=O)cc1 | -3 | -1
CCN1CCC2(CC1)N=C(c1ccc(C)cc1)CC(c1cccc(OC)c1O)N2 (centres undefined) | -3 | 10
N#C/C(=C\c1cc(Cl)ccc1O)c1nc2ccccc2[nH]1 | 4 | 8
CCc1ccccc1NC(=O)COc1ccccc1CC | -4 | -28
COc1ccc(N)cc1-n1c(C)ccc1C | -4 | 76*
O=C(Cc1ccc(F)cc1)N1CCC(c2cnn(-c3cccc(F)c3)c2)CC1 | -5 | 9
Cc1ccc(C2=C/C(=C\c3ccccc3C)C(=O)O2)cc1 | 0 | -37
COc1cc(/C=C2/NC(=O)N(Cc3ccc(Br)cc3)C2=O)cc(OC)c1O | -5 | 55*
COc1cccc(C2Oc3c(OC)cccc3C3CC(c4ccc(C)o4)=NN32)c1 (centres undefined) | -16 | 57*
O=C(Nc1cc([N+](=O)[O-])ccc1Cl)c1cc(Br)ccc1Cl | 6 | 2
C[C@@H]1CCC(=O)N(CC[C@H](Sc2ccccc2)c2ccccc2)CC1 | -3 | 46
COc1ccc(Nc2ncc3c(n2)CCN(Cc2ccccc2OC)C3)c(OC)c1 | -3 | 45
Cc1ccc(NC(=O)CSC2=NC(=O)CS2)cc1 | -3 | -5
